Shown are actives, neighbours in structure and some others; about 15% of the full set was active somewhere.
Pf growth 48h: inhibits P. falciparum growth in the first generation, 48 h; P. falciparum luciferase growth in erythrocytes, 48 h; Potency, µM (series often up to 28.7 µM), inactives show top-dose activity change, negative = inhibition, hits mostly inhibitors; actives 5.9% (n = 310,000); further: potency means the concentration at half of the fitted maximal effect; on the % scale 0 is the no-effect control and ±100 the full control effect
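Here the parasites carry a stable luciferase gene and grow inside erythrocytes in Albumax-based RPMI medium with compound for one erythrocytic cycle. Activity is scored as loss of luminescent signal.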
SARS PLpro yeast: SARS-CoV PLP inhibition in yeast | AID 485353 | Potency, µM (series often up to 32.9 µM), for inactives: at the highest dose activity, positive = growth rescue, usual class: activators | S. cerevisiae expressing SARS-CoV PLpro, growth rescue | actives 0.19% (n = 330,000); calls by dose curve; further: potency means the concentration at half of the fitted maximal effect; 0% is about no effect; nearly all actives have a fitted effect of over 55% in size
Sm TGR inh: S. mansoni TGR enzyme inhibition; purified TGR, DTNB reduction, TNB absorbance 405 nm; Potency, µM (titrated, usually from 114 µM), without a hit: at the highest dose activity change, negative = inhibition, actives largely listed as inhibitors; actives 3% (n = 360,000); AID 485364; further: potency means the concentration at half of the fitted maximal effect; on the % scale 0 is the no-effect control and ±100 the full control effect; nearly all actives have a fitted effect of over 60% in size
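TGR 20 nM + NADPH 100 uM (dispensed conc.), cpd preinc 15 min RT; start with NADPH (500 uM addition) then DTNB (15 mM addition). Kinetic TNB absorbance, 405 nm filter. Four-parameter Hill fit across titration.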
HCMV antiviral: blocks human cytomegalovirus replication; HFF cells, HCMV-luciferase reporter, 72 h; hits give low values; activity change, negative = inhibition, % at 57.5 µM; actives 4.5% (n = 410,000); AID 1259415; in the data active means activity change below about -60%; inconclusive means no clear call, values can overlap the other calls; inactive means above about -39%; further: on the % scale 0 is the no-effect control and ±100 the full control effect
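Cell-based, HFFs, 1000 cells/well, 16 h 37C; cpds in DMSO + HCMV-luc, MOI 1 PFU/cell; 72 h 37C; OneGlo luminescence after 5 min RT; norm. to buffer vs Salinomycin 10uM.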
Pf growth 96h: inhibits malaria parasite growth, 96 h | P. falciparum luciferase reporter growth, 96 h | Potency, µM (highest dose often 28.7 µM), inactives show top-dose activity change, negative = inhibition, actives largely listed as inhibitors | actives 6.9% (n = 320,000) | AID 504834; further: potency means the concentration at half of the fitted maximal effect; on the % scale 0 is the no-effect control and ±100 the full control effect
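96 h incubation, 37 C, 5% CO2, of luciferase-reporter P. falciparum-infected RBCs (2% hematocrit, 0.05% parasitemia final) with test compounds; endpoint luminescence.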
HCV inhibitor: blocks hepatitis C virus; Huh7.5.1 HCVcc-Cre infection, luciferase reporter, 44 h; Potency, µM (series often up to 41.8 µM), for the others: at the highest dose activity change, negative = inhibition, actives largely listed as inhibitors; actives 3.4% (n = 340,000); AID 651820; further: potency means the concentration at half of the fitted maximal effect; on the % scale 0 is the no-effect control and ±100 the full control effect
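HCVcc-Cre virus at an moi near 0.5 was added right after compound to cells cultured 4 h from seeding (1,000 cells/well). Luciferase activity was determined 44 h later, 15 min after substrate addition at RT.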
* = called active by the depositor; ? = inconclusive; · = not tested or not shown; + = active, no number; [ ] = another dose, or the depositor's remark. Unless noted, the call rests on the fitted dose curve; in most records, active means well fitted curve in the direction sought with a large enough effect; inconclusive means small, poorly fitted or top-dose-only effect, or another doubt; inactive means no such curve, though single readings can be large; an effect the other way counts as inactive or inconclusive.

SMILES	Pf growth 48h	SARS PLpro yeast	Sm TGR inh	HCMV antiviral	Pf growth 96h	HCV inhibitor
COc1ccc(NC(=O)N(CCC(C)C)C(C)c2cccs2)c(OC)c1 (stereo not given)	·	·	11%	7	·	·
CCCCC[C@@H](C)N1C[C@@H](COCc2ccccc2)Oc2cc(N3CCC[C@@H]3CO)ccc2S1(=O)=O	·	·	·	-6	·	·
O=C(COC(=O)C1CCCCC1C(=O)N1CCc2ccccc21)NCc1ccco1 (stereo not given)	12µM*	0%	25µM*	?	-33%	-7%
Cc1nn(-c2ccccc2)c(Cl)c1C(=O)NC1CCCCC1	-20%	-1%	-2%	9	93%	0%
FC1(F)C(F)(F)C(F)(F)C2(F)C(F)(F)C(F)(F)C(F)(F)C(F)(F)C2(F)C1(F)F (stereo not given)	-3%	·	·	·	-10%	·
COc1ccc(N=c2ssnc2Cl)cc1	30%	-84%	56µM*	·	16%	3%
CCC(=O)Nc1cc(-c2nn(C)c(=O)c3ccccc23)ccc1N1CCCCC1	5.2µM*	-1%	-21%	-34	75%	4%
Cc1ccc(C2=NCCn3nc4cc([N+](=O)[O-])ccc4c32)cc1	?	-4%	40µM*	1	-42%	14%
Cc1ccc(Cn2cc(S(=O)(=O)c3cccc(Cl)c3)c(=O)c3cc(F)c(N4CCCCC4)cc32)cc1	·	·	0%	?	·	·
CCSc1nc(-c2ccccc2F)nc2c1Cc1c(CO)cnc(C)c1O2	·	·	45µM*	2	·	·
O=C(NCc1cccs1)c1ccc(CS(=O)Cc2ccc(Cl)cc2)o1 (stereo not given)	·	·	·	-4	·	·
CCOC(=O)C1=C(c2ccccc2)OC(N)=C(C#N)C1c1ccc(Br)s1 (stereo not given)	8%	9%	40µM*	-6	7%	2%
Cn1ncc2c(Nc3ccc(Cl)cc3)ncnc21	47%	-5%	2%	+	46%	11%
O=C1C=C(Nc2ccc(F)cc2)c2ccccc2C1=O	1.9µM*	-1%	-20%	34	1µM*	?
O=C(NCCc1ccccc1F)c1ccc2c(c1)OCCO2	-22%	-2%	-10%	-99*	-25%	4%
Cc1cc(C)c(S(=O)(=O)NCCSCc2ccco2)c(C)c1	?	-1%	13µM*	-4	1%	10%
Cc1ccc(S(=O)(=O)NCCC(=O)Oc2ccc3ccc(=O)oc3c2)cc1	19%	-3%	16µM*	12	20%	16%
Cn1c(-c2cccc(F)c2)cc2cnc(Nc3cccnc3)cc21	·	·	·	7	·	·
CC(C)CNC(=S)N1CCN(c2nc(-c3ccc(Cl)cc3)cs2)CC1	-8%	3%	5%	?	10µM*	11µM*
O=C(Nc1ccccc1F)c1ccc(C(=O)c2ccccc2)cc1	85%	1%	15%	-72*	117%	8%
O=C(NCc1ccco1)c1ccccc1NS(=O)(=O)c1ccc(Br)s1	35%	-27%	?	-11	?	6%
COc1cc2ccccc2cc1C(=O)N1CCN(C(C)=O)CC1	-8%	1%	-1%	18	-10%	-10%
COc1ccc(CCC(=O)NNC(=S)Nc2cccc(C(C)=O)c2)cc1	-7%[5.75 µM]	1%	-1%	-35	33%[5.75 µM]	-28%
Cc1ccc(CNC(=O)COC(=O)c2ccc(S(=O)(=O)N(C)C)cc2)cc1	14%	3%	1%	-32	13%	16%
CCOC(=O)N1CCN(c2c(NCc3ccccc3Cl)c(=O)c2=O)CC1	-8%	1%	10%	10	-9%	-15%
O=c1[nH]c(O)c(/C=C2/C=CC(c3cc(Cl)ccc3Cl)=N2)c(=O)[nH]1	65%	-1%	-11%	0	113%	32µM*
